High-throughput results (PubChem BioAssay)
Sampled rows, rich in hits. Any-hit rate of the full collection: about 12%.
VP16 counter: counter-screen for ROR gamma inhibitors: Gal4-VP16 reporter; Potency, µM (titrated, usually from 53.6 µM), without a hit: top-dose activity, negative = inhibition, hits mostly inhibitors; AID 2546; 310,000 compounds, 3.5% hits; Drosophila S2 Gal4-VP16 UAS-luciferase, luminescence, 20 h;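 note: Gal4-VP16 expression switched on by copper sulfate through the metallothionein promoter; nearly all actives have a fitted effect of over 50% in size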
RORg inh: inhibitors of mouse ROR gamma transcriptional activity | 310,000 compounds, 5.4% hits | Drosophila S2 Gal4-RORgamma UAS-luciferase reporter, 20 h | Potency, µM (titrated, usually from 53.6 µM), inactives show top-dose activity change, negative = inhibition, actives largely listed as inhibitors | P51450; note: nearly all actives have a fitted effect of over 60% in size
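Compounds are pin-transferred onto Drosophila Schneider cells expressing a copper-inducible Gal4–ROR gamma transactivation domain fusion. After 1 hr, copper sulfate is added to 700 uM final; luciferase is read 20 hr later.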
Sfp inh: inhibitors of Bacillus subtilis Sfp phosphopantetheinyl transferase. Potency, µM, for the others: largest response in the series, negative = inhibition, usual class: inhibitors. Q9F4F7. Biochemical Sfp PPTase activity, qHTS. 310,000 compounds, 3.5% hits;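 note: the enzyme is Sfp with the accession as filed and its product quenches rhodamine fluorescence; 0% = enzyme reaction without inhibitor and -100% = no enzyme wells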
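Step 1, compound plus 15 nM Sfp-PPTase, 15 min, room temperature. Step 2, add rhodamine-CoA (5 uM) and BHQ-2-YbbR (12.5 uM). Step 3, read 525/598 nm fluorescence at 0 and 30 min.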
ALDH1A1 block: blocks purified human ALDH1A1 activity. P00352. 220,000 compounds, 7.3% hits. Potency, µM (top dose mostly 75.3 µM), inactives show at the highest dose activity, negative = inhibition, hits mostly inhibitors. Purified ALDH1A1, NADH fluorescence, propionaldehyde substrate; active = well fitted inhibition curve with a large enough effect, not every such curve was filed as active; inconclusive = small, poorly fitted or top-dose-only effect, or another doubt; inactive = no such curve, though single readings can be large or run the other way;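 note: plate controls were no enzyme wells and a reference inhibitor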
PLK1 PBD inh: PLK1 (human) polo-box domain binding inhibition. P53350. Plk1 PBD binding of FITC phosphopeptide, fluorescence polarization. Potency, µM, for the others: max response, negative = inhibition, hits mostly inhibitors. 360,000 compounds, 2.8% hits. AID 720504; note: series mostly up to about 57 µM; nearly all actives have a fitted effect of over 65% in size
Target sequence (P53350 whole entry, looked up, the tested form may be a part): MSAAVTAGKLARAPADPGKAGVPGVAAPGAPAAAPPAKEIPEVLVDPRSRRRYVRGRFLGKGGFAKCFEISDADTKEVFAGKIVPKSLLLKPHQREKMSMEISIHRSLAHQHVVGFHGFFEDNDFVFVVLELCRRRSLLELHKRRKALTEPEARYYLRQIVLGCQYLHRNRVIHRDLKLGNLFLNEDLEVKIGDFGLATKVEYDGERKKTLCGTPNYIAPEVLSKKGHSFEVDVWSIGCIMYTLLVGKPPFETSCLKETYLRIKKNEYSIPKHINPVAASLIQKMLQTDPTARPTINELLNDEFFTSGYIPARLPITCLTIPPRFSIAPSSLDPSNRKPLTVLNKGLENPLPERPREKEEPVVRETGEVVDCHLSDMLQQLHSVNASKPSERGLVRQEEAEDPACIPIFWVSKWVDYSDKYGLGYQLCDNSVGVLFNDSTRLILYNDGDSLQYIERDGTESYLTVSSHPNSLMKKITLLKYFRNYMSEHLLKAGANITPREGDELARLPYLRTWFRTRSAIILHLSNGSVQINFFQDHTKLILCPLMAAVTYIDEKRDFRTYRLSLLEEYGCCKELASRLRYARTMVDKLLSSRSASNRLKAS
* marks the source's active call; other numbers are inactive results; ? = inconclusive; . = not tested or not shown; ! = a repeat was not active; [ ] = dose if it differs, or a comment. Unless noted, calls come from the whole dose curve; as a rule, active = well fitted curve in the direction sought with a large enough effect; inconclusive = small, poorly fitted or top-dose-only effect, or another doubt; inactive = no such curve, though single readings can be large; an effect the other way counts as inactive or inconclusive. Unless noted, % is set by controls: 0 for no effect and ±100 for the full control effect; potency is the fitted concentration of half-maximal effect.

SMILES	VP16 counter	RORg inh	Sfp inh	ALDH1A1 block	PLK1 PBD inh
Oc1ccc(/C=N/Nc2nn3cnnc3c3ccccc23)cc1	-8.2%	-13.7%	56.2µM*	.	-4.4%
COc1ccc(C(c2nnnn2C2CCCCC2)N2CCN(c3ccc(OC)cc3)CC2)cc1 (centres undefined)	1.8%	-9.0%	3.3%	-4.0%	1.0%
Cc1ccc(/C=N/Nc2nc(N3CCCCC3)nc(N3CCCCC3)n2)o1	?	8.91µM*	-5.9%	-9.0%	-25.7%
COC(=O)CSc1nc(C(C)C)nc2ccccc12	0.1%	-2.0%	15.6%	-1.0%	-3.9%
COc1cc(C2C(C#N)=C(N)Oc3cc(C)n(Cc4ccccn4)c(=O)c32)cc2c1OCO2 (centres undefined)	0.8%	6.1%	-19.2%	-0.6%	.
O=C(CCN1C(=O)/C(=C\c2ccccc2)SC1=S)NCCCN1CCOCC1	-2.4%	?	-7.9%	.	-7.0%
CCOC(=O)C(C)Sc1nc(N2CCOCC2)c2c(c1C#N)CC(C)(C)OC2 (centres undefined)	.	.	.	.	-5.9%
Cc1cccc(NC(=S)NC(=O)c2ccco2)c1C	11.2µM*	3.55µM*	-2.7%	.	-2.1%
Nc1nc(NCc2ccco2)nc(N2CCCC2)c1[N+](=O)[O-]	12.3%	35.4%	4.9%	3.98µM*	-1.9%
CCOCCCNC(=S)N1CCCN(c2nc3cc(C)c(C)cc3cc2C#N)CC1	18.7%	-16.3%	?	?	-9.1%
CCOC(=O)c1cnc(-n2[nH]c(C)cc2=O)[nH]c1=O	1.3%	16.3%	12.2%	5.0%	-5.8%
COc1cccc(N2CCN(C(=O)CCCCCn3c(=S)[nH]c4cc5c(cc4c3=O)OCO5)CC2)c1	-25.8%	2.24µM*	24.6%	.	-7.3%
COc1ccc(Cc2nnc(N/N=C/c3ccc(O)cc3)[nH]c2=O)cc1OC	3.98µM*	2.24µM*	15.1%	3.9%	-23.6%
Cc1cc(C)c(NC(=O)C2CCN(S(C)(=O)=O)CC2)c(C)c1	.	.	.	.	1.3%
CC(=O)OCC(=O)[C@@]12OC3(CCCC3)O[C@@H]1C[C@H]1[C@@H]3CCC4=CC(=O)C=C[C@]4(C)[C@@]3(F)[C@@H](O)C[C@@]12C	-8.0%	8.91µM*	-10.8%	4.4%	-3.2%
N[C@@H](Cn1ccc(=O)n(Cc2ccccc2C(=O)O)c1=O)C(=O)O	-4.3%	11.3%	56.2µM*	-4.3%	.
C[n+]1c(-c2ccccc2)cc2c(=Cc3ccc([N+](=O)[O-])cc3)c3ccccc3n21	.	.	.	.	2.12µM*
Nc1ncnc2c([C@@H]3O[C@@H](CO)[C@H](O)[C@@H]3O)nsc12	.	.	.	-12.5%[13.5 µM]	.
O=C(NNC(=S)NC(=O)c1cccs1)c1cccnc1	3.7%	-20.0%	-0.2%	?	-23.8%
Cc1ccccc1N(CC(=O)N/N=C/c1cc(Br)c(C)o1)S(C)(=O)=O	?	9.8%	5.7%	?	-2.0%
CN(C)S(=O)(=O)N1CCC(Oc2cccc(C(=O)NC3CCCCC3)c2)CC1	?	?	15.2%	.	15µM*
COc1cc(C(=O)Oc2ccccc2)ccc1OCc1c(C)noc1C	0.3%	-2.8%	2.4%	20.5%	26.7µM*
CCOC(=O)c1ccc(NC(=O)CC2Sc3ncnn3C2=O)cc1 (centres undefined)	22.4µM*	?	22.4µM*	1µM*	?
COc1ccccc1NC(=O)CSc1sc2c(O)cc(=O)[nH]c2c1C#N	3.5%	-2.0%	39.8µM*	.	?
CC(C)C(c1nnnn1C1CCCCC1)N1CCc2ccccc2C1 (centres undefined)	26.1%	1.3%	-16.4%	25.1µM*	-6.1%
SMILES	VP16 counter	RORg inh	Sfp inh	ALDH1A1 block	PLK1 PBD inh
Cc1nnc(SCC(=O)N2CCC(C(=O)Nc3nccs3)CC2)n1Cc1ccccc1	-0.3%	4.2%	19.6%	-1.0%	-0.5%
Cc1ccc(/C=N/n2c(-c3ccncc3)n[nH]c2=S)o1	1.8%	-16.3%	25.1µM*	-7.6%	-9.0%
Cc1ccc(/C=N/N2CCN(C3c4ccccc4-c4ccccc43)CC2)o1	11.0%	29.0%	17.8µM*	.	-13.0%
COc1ccc(OC)c(S(=O)(=O)N2CCN(c3c(C)cccc3C)CC2)c1	-3.9%	?	-2.2%	14.1µM*	0.4%
O=[N+]([O-])c1ccc(/C=N/Nc2nc(N3CCCCCC3)nc(N3CCCCCC3)n2)o1	?	11.2µM*	-12.3%	2.7%	-2.2%
COc1ccccc1C(=O)NCCC(=O)Nc1ncccc1C	8.91µM*	5.62µM*	-9.4%	.	-10.4%
CCCCCC(=O)N1C[C@@H](O)[C@H](n2cc(-c3ccc(F)cc3)nn2)C[C@@H]1c1ccccc1	.	.	.	.	-12.4%
CN1CCN(c2ncnc3ccc(-c4ccccc4C(F)(F)F)cc23)CC1	-27.5%	3.7%	?	?	.
